The source made the active and inactive calls. Rule for the calls: active = hit-call score of the fitted dose curve at least 0.9, where 1 is the maximum; inactive = score below 0.9.
Assays:
Details in all cases: mRNA level, 48 h; actives raise or lower the signal
[1] = read-out: Glutamate-cysteine ligase catalytic (GCLC), GCLC (gene 2729); experiment: LTEA_HepaRG_GCLC: Life Technologies and Expression Analysis (LTEA) Assay for Glutamate-cysteine ligase catalytic (GCLC) using HepaRG (AID 2283498)
Method in brief: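 Read-out is GCLC transcript level by Fluidigm-based TaqMan qRT-PCR, normalized to three housekeeping genes and fitted in both directions relative to 0.5% DMSO. Human HepaRG cells received chemicals for 48 h, up to 100 uM.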

[2] = read-out: growth arrest and DNA damage 45 (GADD45G), GADD45G (gene 10912); experiment: LTEA_HepaRG_GADD45G: Life Technologies and Expression Analysis (LTEA) Assay for growth arrest and DNA damage 45 (GADD45G) using HepaRG (AID 2283499)
Method in brief: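 Differentiated human HepaRG cells in serum-free induction medium were exposed for 48 h to 8 half-log concentrations up to 100 uM in 0.5% DMSO, in duplicate. GADD45G mRNA was measured by TaqMan qRT-PCR, normalised to ACTB, GAPDH and POLR2A, and fitted bidirectionally against DMSO.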

[3] = read-out: Glutamate-cysteine ligase regulatory (GCLM), GCLM (gene 2730); experiment: LTEA_HepaRG_GCLM: Life Technologies and Expression Analysis (LTEA) Assay for Glutamate-cysteine ligase regulatory (GCLM) using HepaRG (AID 2283500)
Method in brief: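 Human liver HepaRG cultures receive test chemicals for 48 hours at up to 100 uM in 0.5% DMSO. GCLM expression is measured by qRT-PCR and analysed for increases or decreases against vehicle.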

[4] = read-out: Glutathione S-transferase M3 (GSTM3), GSTM3 (gene 2947); experiment: LTEA_HepaRG_GSTM3: Life Technologies and Expression Analysis (LTEA) Assay for Glutathione S-transferase M3 (GSTM3) using HepaRG (AID 2283501)
Method in brief: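 Differentiated HepaRG cells in serum-free induction medium were exposed in duplicate for 48 h to 8 half-log concentrations up to 100 uM in 0.5% DMSO. GSTM3 mRNA was measured by TaqMan qRT-PCR, normalized to ACTB/GAPDH/POLR2A, and fitted bidirectionally versus DMSO.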

[5] = read-out: Heat shock 70 kDa protein 1 (HSPA1A), gene 3303; experiment: LTEA_HepaRG_HSPA1A: Life Technologies and Expression Analysis (LTEA) Assay for Heat shock 70 kDa protein 1 (HSPA1A) using HepaRG (AID 2283502)
Method in brief: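 HSPA1A induction in human HepaRG liver cells is measured after 48 h of chemical treatment (100 uM maximum, 0.5% DMSO vehicle). Expression comes from qRT-PCR normalized to endogenous controls.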

[6] = read-out: Hypoxia-inducible factor 1-alpha (Homo sapiens) (UniProt Q16665); experiment: LTEA_HepaRG_HIF1A: Life Technologies and Expression Analysis (LTEA) Assay for Hypoxia-inducible factor 1 (HIF1A) Trancription factor using HepaRG (AID 2283503);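 note: HIF1A transcript by TaqMan qRT-PCR normalized to ACTB GAPDH and POLR2A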
Method in brief: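 HepaRG, 48 h exposure, 8-pt half-log series from 100 uM, 0.5% DMSO vehicle, duplicates. Readout: HIF1A transcript by qRT-PCR (Fluidigm array), housekeeping-normalised. Bidirectional curve fit vs DMSO baseline.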

[7] = read-out: 3-Hydroxy-3-Methylglutaryl-CoA Synthase 2 (HMGCS2), HMGCS2 (gene 3158); experiment: LTEA_HepaRG_HMGCS2: Life Technologies and Expression Analysis (LTEA) Assay for 3-Hydroxy-3-Methylglutaryl-CoA Synthase 2 (HMGCS2) using HepaRG (AID 2283504)
Method in brief: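 Differentiated human HepaRG cells were exposed in duplicate for 48 h in serum-free induction medium to eight concentrations (top 100 uM, half-log steps, 0.5% DMSO). HMGCS2 mRNA was quantified by TaqMan qRT-PCR, normalised to ACTB, GAPDH and POLR2A, then fitted bidirectionally against DMSO.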

HGF (gene 3082) = experiment: LTEA_HepaRG_HGF: Life Technologies and Expression Analysis (LTEA) Assay for Hepatocyte Growth Facto (HGF) using HepaRG (AID 2283505)
Method in brief: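 Differentiated human HepaRG cells in serum-free induction medium were exposed in duplicate for 48 h to eight concentrations (top 100 uM, half-log steps, 0.5% DMSO). HGF mRNA was quantified by qRT-PCR, normalized to ACTB, GAPDH and POLR2A.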

[8] = read-out: Insulin Like Growth Factor 1 (IGF1), IGF1 (gene 3479); experiment: LTEA_HepaRG_IGF1: Life Technologies and Expression Analysis (LTEA) Assay for Insulin Like Growth Factor 1 (IGF1) using HepaRG (AID 2283506)
Method in brief: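 Using human HepaRG liver cells, IGF1 transcript induction or suppression is measured 48 h after dosing across eight concentrations capped at 100 uM. Values derive from bidirectional concentration-response fitting with DMSO as baseline.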

[9] = read-out: Insulin-like growth factor-binding protein 1 (IGFBP1), IGFBP1 (gene 3484); experiment: LTEA_HepaRG_IGFBP1: Life Technologies and Expression Analysis (LTEA) Assay for Insulin-like growth factor-binding protein 1 (IGFBP1) using HepaRG (AID 2283508)
Method in brief: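 Differentiated human HepaRG cells in serum-free induction medium were exposed in duplicate for 48 h to eight concentrations, top 100 uM with half-log dilutions, in 0.5% DMSO. Transcript levels came from qRT-PCR normalised to ACTB, GAPDH and POLR2A, fitted bidirectionally against DMSO.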

[10] = read-out: Interleukin 6 (IL6), IL6 (gene 3569); experiment: LTEA_HepaRG_IL6: Life Technologies and Expression Analysis (LTEA) Assay for Interleukin 6 (IL6) using HepaRG (AID 2283509)
Method in brief: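 HepaRG, ~100,000 cells/well, 48 h pre-culture; serum-free induction medium; cmpd 8-pt half-log from 100 uM, 0.5% DMSO, duplicate, 48 h. Lysis in RLT, TaqMan qRT-PCR; gain or loss vs DMSO.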

[11] = read-out: Interleukin 6 Receptor (IL6R), IL6R (gene 3570); experiment: LTEA_HepaRG_IL6R: Life Technologies and Expression Analysis (LTEA) Assay for Interleukin 6 Receptor (IL6R) using HepaRG (AID 2283510);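 for AC50: TaqMan qRT-PCR signal normalized to ACTB GAPDH and POLR2A housekeeping genes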
Method in brief: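 Concentration-response in human liver HepaRG cells: eight concentrations from 100 uM downward by half-logs, 48 h exposure, 0.5% DMSO vehicle. IL6R mRNA change measured by qRT-PCR and fitted in both directions relative to vehicle.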

[12] = read-out: Potassium channel subfamily K member 1 (KCNK1), KCNK1 (gene 3775); experiment: LTEA_HepaRG_KCNK1: Life Technologies and Expression Analysis (LTEA) Assay for Potassium channel subfamily K member 1 (KCNK1) using HepaRG (AID 2283511)
Method in brief: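 Gain or loss of KCNK1 mRNA is the read-out, quantified by qRT-PCR against three housekeeping genes after 48 h chemical treatment of human HepaRG liver cells. Concentrations ran from 100 uM downward in half-log steps, vehicle 0.5% DMSO.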

[13] = read-out: Keratin 19 (KRT19), KRT19 (gene 3880); experiment: LTEA_HepaRG_KRT19: Life Technologies and Expression Analysis (LTEA) Assay for Keratin 19 (KRT19) using HepaRG (AID 2283512)
Method in brief: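 Differentiated human HepaRG cells, plated 48 h, were exposed in duplicate for 48 h in serum-free induction medium to eight half-log concentrations up to 100 uM in 0.5% DMSO. KRT19 mRNA was quantified by qRT-PCR, normalized to ACTB, GAPDH and POLR2A, and fitted bidirectionally versus DMSO.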

[14] = read-out: JUN Transcription Factor, JUN (gene 3725); experiment: LTEA_HepaRG_JUN: Life Technologies and Expression Analysis (LTEA) Assay for JUN Transcription Factor using HepaRG (AID 2283513)
Method in brief: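 Human HepaRG liver cells receive test chemicals in 0.5% DMSO for 48 h across an eight-point range topping at 100 uM. Expression changes in JUN are scored in both directions against the DMSO vehicle.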

[15] = read-out: Lipase C (LIPC), LIPC (gene 3990); experiment: LTEA_HepaRG_LIPC: Life Technologies and Expression Analysis (LTEA) Assay for Lipase C (LIPC) using HepaRG (AID 2283514)
Method in brief: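 Read-out is LIPC transcript level by TaqMan qRT-PCR, normalized to three housekeeping genes, after 48 h chemical treatment of human HepaRG liver cells. Curves span eight concentrations topping at 100 uM; activity in either direction scored relative to 0.5% DMSO.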

[16] = read-out: Lipoprotein lipase (LPL), LPL (gene 4023); experiment: LTEA_HepaRG_LPL: Life Technologies and Expression Analysis (LTEA) Assay for Lipoprotein lipase (LPL) using HepaRG (AID 2283515)
Method in brief: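 Read-out is LPL transcript level by qRT-PCR, normalized to three housekeeping genes and fitted bidirectionally against the DMSO control. Human HepaRG cells received chemicals for 48 h at up to 100 uM.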

[17] = read-out: MicroRNA 122 (MIR122), gene 406906; experiment: LTEA_HepaRG_MIR122: Life Technologies and Expression Analysis (LTEA) Assay for MicroRNA 122 (MIR122) using HepaRG (AID 2283516); note: the transcript read is the microRNA miR-122
Method in brief: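 HepaRG, 48 h exposure, 8-pt half-log from 100 uM, 0.5% DMSO; TaqMan qRT-PCR; bidirectional fit vs DMSO.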

[18] = read-out: matrix metalloproteinase-10 (MMP10), MMP10 (gene 4319); experiment: LTEA_HepaRG_MMP10: Life Technologies and Expression Analysis (LTEA) Assay for matrix metalloproteinase-10 (MMP10) using HepaRG (AID 2283517)
Method in brief: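 Gain or loss of MMP10 mRNA is fitted relative to the 0.5% DMSO vehicle. The human hepatic line HepaRG receives a 48-hour serum-free exposure, in duplicate, with a maximum concentration of 100 uM.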

[19] = read-out: Intercellular Adhesion Molecule 1 (ICAM1), ICAM1 (gene 3383); experiment: LTEA_HepaRG_ICAM1: Life Technologies and Expression Analysis (LTEA) Assay for Intercellular Adhesion Molecule 1 (ICAM1) using HepaRG (AID 2283507)
Method in brief: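 Differentiated HepaRG cells in serum-free induction medium were exposed in duplicate for 48 h to eight half-log concentrations up to 100 uM in 0.5% DMSO. Transcript levels were measured by qRT-PCR normalized to ACTB, GAPDH and POLR2A; bidirectional fits relative to DMSO.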

Measured: AC50

Chain of Hypoxia-inducible factor 1-alpha (Homo sapiens) (Q16665 whole entry, looked up): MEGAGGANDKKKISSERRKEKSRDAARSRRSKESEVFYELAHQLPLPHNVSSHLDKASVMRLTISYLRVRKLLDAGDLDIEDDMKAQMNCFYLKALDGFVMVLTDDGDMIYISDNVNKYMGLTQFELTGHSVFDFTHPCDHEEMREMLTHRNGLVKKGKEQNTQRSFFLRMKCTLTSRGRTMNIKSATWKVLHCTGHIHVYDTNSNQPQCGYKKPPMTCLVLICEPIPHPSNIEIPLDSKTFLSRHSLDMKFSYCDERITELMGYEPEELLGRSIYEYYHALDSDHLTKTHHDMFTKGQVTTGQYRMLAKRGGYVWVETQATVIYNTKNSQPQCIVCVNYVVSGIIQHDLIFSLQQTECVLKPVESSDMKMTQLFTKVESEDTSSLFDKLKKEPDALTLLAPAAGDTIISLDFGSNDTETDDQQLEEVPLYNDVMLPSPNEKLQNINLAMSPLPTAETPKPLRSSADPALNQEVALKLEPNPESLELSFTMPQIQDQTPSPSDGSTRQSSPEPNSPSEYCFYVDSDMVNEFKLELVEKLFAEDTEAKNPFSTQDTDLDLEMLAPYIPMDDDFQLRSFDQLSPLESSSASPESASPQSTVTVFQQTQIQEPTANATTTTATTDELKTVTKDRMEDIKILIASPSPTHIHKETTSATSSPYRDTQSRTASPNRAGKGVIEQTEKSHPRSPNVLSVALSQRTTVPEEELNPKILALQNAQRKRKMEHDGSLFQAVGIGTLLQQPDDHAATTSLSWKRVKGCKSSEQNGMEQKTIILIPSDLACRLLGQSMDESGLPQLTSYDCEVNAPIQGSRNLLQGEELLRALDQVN

CC(=O)CC(C)(C)O
not listed: [19]
inactive: all other assays above

CC[C@H](C)[C@@H](C(=O)O)n1sc2ccccc2c1=O
not listed: [6] | [19]
inactive: all other assays above

CN(C)C=O
not listed: [19]
inactive: all other assays above

CCC(C)(C)C1CCC(O)CC1 (centres undefined)
not listed: [6]
inactive: all other assays above

CC(=O)NC1(c2cccc(F)c2)CCN(CC[C@@]2(c3ccc(Cl)c(Cl)c3)CN(c3ccccc3)C(=O)CO2)CC1
active: [2] 41.5 µM | [5] 27.9 µM | [8] 13.1 µM | [9] 41.5 µM | [10] 76.2 µM | [11] 77.5 µM | [14] 62.1 µM | [16] 23.1 µM | [18] 71 µM
not listed: [6] | [19]
inactive: all other assays above

CC(C)(C)CC(C)(C)c1ccc(O)c(-n2nc3ccccc3n2)c1
active: [5] 72.7 µM | [7] 50 µM
not listed: [8] | [19]
inactive: all other assays above

CCCCCCCC(=O)O
not listed: [8] | [19]
inactive: all other assays above
